RGS4 inh: human RGS4 inhibition; P49798; Transcreener GDP fluorescence polarization, RGS4-accelerated GTP hydrolysis; Potency, µM (titrated, usually from 114 µM), without a hit: at the top dose activity change, negative = inhibition, usual class: inhibitors; actives 0.039% (n = 390,000); AID 504845; active = well fitted inhibition curve with a large enough effect; inconclusive = small, poorly fitted or top-dose-only effect; inactive = no such curve, though single readings can be large or run the other way; note: potency is the fitted concentration of half-maximal effect; % is set by controls: 0 for no effect and ±100 for the full control effect; nearly all actives have a fitted effect of over 75% in size
Target sequence (P49798 whole entry, looked up): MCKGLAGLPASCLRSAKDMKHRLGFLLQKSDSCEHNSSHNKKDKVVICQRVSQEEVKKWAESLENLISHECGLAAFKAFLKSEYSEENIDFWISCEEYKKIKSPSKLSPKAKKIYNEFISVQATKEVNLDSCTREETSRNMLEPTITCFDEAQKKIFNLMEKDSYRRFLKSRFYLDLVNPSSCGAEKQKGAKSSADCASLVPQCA
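MLSMR compounds (23 nl, pin-transferred) preincubated 10 min at room temperature with a 500nM (2x) first reagent, then RGS4 at 900nM (2x) plus Transcreener GDP mix added; fluorescence polarization (620/688 nm) read before and after 90 min at 30 °C.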
uPA surface inh: inhibitors of cell surface uPA generation | cell surface uPA generation assay, qHTS | Potency, µM (highest dose often 38.3 µM), for the others: at the highest dose activity change, negative = inhibition, most hits filed as inhibitors | actives 0.31% (n = 330,000) | AID 540303; active = well fitted inhibition curve with a large enough effect; inconclusive = small, poorly fitted or top-dose-only effect; inactive = no such curve, though single readings can be large or run the other way; tested in mouse RAW 264.7 cells; note: potency is the fitted concentration of half-maximal effect; % is set by controls: 0 for no effect and ±100 for the full control effect; nearly all actives have a fitted effect of over 55% in size
DRD3 agonist: D3 dopamine receptor (human) agonism. D3R DiscoveRx beta-arrestin cells, luminescence, 90 min. max activation, %. actives 0.58% (n = 410,000). AID 652048; in the data active = max activation above about 30%; note: 0% is about no effect
Target sequence (P35462 whole entry, looked up): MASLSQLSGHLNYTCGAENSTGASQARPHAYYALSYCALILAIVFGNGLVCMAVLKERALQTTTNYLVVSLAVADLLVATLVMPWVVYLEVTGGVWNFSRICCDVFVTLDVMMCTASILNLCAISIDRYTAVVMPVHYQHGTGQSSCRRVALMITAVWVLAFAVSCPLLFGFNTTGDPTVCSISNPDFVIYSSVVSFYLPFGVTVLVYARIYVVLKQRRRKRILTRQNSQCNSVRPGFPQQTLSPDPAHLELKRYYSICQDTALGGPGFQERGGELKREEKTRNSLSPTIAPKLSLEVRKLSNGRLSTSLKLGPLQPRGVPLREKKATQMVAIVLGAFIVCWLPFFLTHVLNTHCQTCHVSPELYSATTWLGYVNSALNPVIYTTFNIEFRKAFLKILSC
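Agonist mode: compounds and dopamine controls were applied to plated cells for 90 min at 37 degrees C after an overnight attachment at 1500 cells/well. Luminescent read-out followed 30 - 60 minutes at room temperature with DiscoveRx detection reagent.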
DRD3 antagonist: antagonists of human D3 dopamine receptor. P35462. D3R cells, DiscoveRx beta-arrestin luminescence, antagonist mode; active compounds read low. max response, negative = inhibition, %. actives 2.5% (n = 360,000). AID 652054; in the data active = max response below about -50%; inconclusive = no clear call, values can overlap the other calls; note: % is set by controls: 0 for no effect and ±100 for the full control effect
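Cells expressing the human receptor were seeded at 1500 cells/well, incubated overnight at 37 degrees C in 5% CO2, then exposed to library compounds with dopamine controls for 90 minutes at 37 degrees C before luminescent detection.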
The depositor's hits bear a star; ? = inconclusive; . = not tested or not shown; ! = a repeat was not active; [ ] = another dose, or the depositor's remark. In the library only some 3.1% were active in any assay of this set; here they are far more common.

SMILES | RGS4 inh | uPA surface inh | DRD3 agonist | DRD3 antagonist
O=C(CC1NCCc2ccccc21)Nc1ccccc1 (configuration not stated) | 25% | 1% | -10 | -74*
COc1ccc(N2CCN(C(=O)c3nn(C)c4c3CSc3ccccc3-4)CC2)cc1 | 7% | . | 4 | .
CCOc1ccccc1CNC(=O)c1ccc2nc(N3CCC(C)CC3)sc2c1 | 6% | . | 6 | .
O=[N+]([O-])c1ccc(N2CCN(CCO)CC2)cc1NCc1ccco1 | 17% | -2% | -14 | -63*
Cc1nnnn1/C(=C\c1ccccc1)C(=O)OCC(=O)Nc1cccc(S(=O)(=O)N(C)C)c1 | ? | 8.9µM* | 0 | -12
CCOC(=O)C1=C(C)NC2=C(C(=O)CC(c3cccs3)C2)C1c1cccs1 (configuration not stated) | -9% | -13% | -7 | -82*
O=C(C(=O)N1CCC(Cc2ccccc2)CC1)c1cccc(Br)c1 | . | . | 4 | -11
O=C(NCCC1=CCCCC1)c1[nH]c(C(F)(F)F)nc1-c1ccccc1 | . | . | 112* | -6
COc1cc(NC(=O)C2C3C=CC(C3)C2C(=O)O)c(OC)cc1Cl (configuration not stated) | -7% | -4% | 4 | -86*
Cc1ccc2c(c1)C(=O)C(=O)N2CCCOc1ccccc1C | ? | 1% | -12 | ?
COc1ccc(C(=O)Nc2cc3c(cc2N2CCCC2)n(C)c(=O)c(=O)n3C)cc1OC | 4% | . | 1 | .
COc1cccc2c1C(=O)CC(c1ccccc1)O2 (configuration not stated) | -149%[56.9 µM] | . | . | .
Oc1c(C(c2ccccc2F)N2CCC3(CC2)OCCO3)sc2nc(-c3ccco3)nn12 (configuration not stated) | 0% | . | 1 | .
Fc1ccc2c(c1)Sc1ccc(Cl)cc1CC2N1CCN(CCC2OCCO2)CC1 (configuration not stated) | 11% | 0% | -11 | -93*
COc1ccc(NC(=S)N(CCC(C)C)C2CCN(C(C)C)CC2)cc1 | -8% | -2% | -16 | -54*
CN1CCN(S(=O)C23CC4CC(CC(C4)C2)C3)CC1 (configuration not stated) | 1% | 0% | -16 | -89*
COc1ccccc1CNc1ncnc2c1c(-c1ccccc1)cn2-c1ccc(Br)cc1 | -2% | . | -4 | .
Nc1ccc2c(c1)N1CCN=C1S2 | -45% | -3% | -2 | -64*
Cc1ccc(S(=O)(=O)N2CCCCC2CCNC(=O)C(=O)NCc2ccccc2)cc1 (configuration not stated) | -4% | 8.9µM* | -20 | ?
COc1cc(Cl)c(C)cc1Nc1nc2ccccc2c2nnc(C)n12 | -10% | . | 4 | .
Cc1noc(-c2ccc(NC(C)c3ccccc3)c([N+](=O)[O-])c2)n1 (configuration not stated) | -6% | . | -15 | .
CCOc1ccc(NC(=O)Cn2cc(S(=O)(=O)c3ccc(C)cc3)c(=O)c3cc(F)ccc32)cc1 | 0% | . | 5 | .
COCc1cccc(-c2csc(C(C)(O)c3cccc(F)c3)n2)c1 (configuration not stated) | . | . | -21 | -90*
O=C(NN=Cc1ccc2c(c1)OCO2)NN=Cc1ccc2c(c1)OCO2 | 10% | -1% | 46* | 45
COc1ccc2nc(NC(=O)c3ccccc3C(=O)O)sc2c1 | 2% | -15% | 2 | 1
SMILES | RGS4 inh | uPA surface inh | DRD3 agonist | DRD3 antagonist
O=C(NCCN1CCN(c2ccccc2F)CC1)c1ccc2nc3ccccc3c(=O)n2c1 | 0% | 6% | 3 | -58*
COCCCNc1nc2c(c(=O)n(Cc3ccccc3)c(=O)n2C)n1C | -14% | . | 2 | .
CN1CCc2c1nc1ccccc1c2N (tested in a mixture with another compound) | 4% | -1% | 1 | 11
O=C1c2ccccc2S(=O)(=O)N1CCS(=O)(=O)c1ccc(F)cc1 | 17% | -6% | 87* | -17
CC1CCN(S(=O)(=O)c2cn(CC(=O)Nc3ccc(F)c(Cl)c3)c(=O)c3ccccc23)CC1 | -2% | . | 5 | .
O=C(Nc1nc2ccccc2s1)c1cc(-c2ccco2)nc2ccccc12 | ? | 8% | -2 | 2
COC(=O)c1sccc1S(=O)(=O)N(CC(=O)NCc1ccc(C)cc1)c1ccc(C)cc1 | -31% | . | 0 | .
COc1cccc(CNC(=O)C2CCCN(c3nnc(-n4c(C)ccc4C)s3)C2)c1OC (configuration not stated) | 3% | . | -19 | .
O=C(CN1CCN(S(=O)(=O)c2ccc(Br)cc2)CC1)Nc1ccc(F)cc1F | 11% | 9% | -1 | -51*
Cc1ccc(CNC(=O)C2CCC(=O)N2CCc2ccccc2)cc1 (configuration not stated) | 22% | . | 17 | -57*
COc1ccc(C(C)=O)cc1CSc1ccc2c(c1)OCCO2 | -8% | -1% | 5 | 11
CCn1c(O)c(C=Nc2ccccc2)sc1=S | 1% | 2% | -5 | -27
CCO/C(=C/c1sc2ccc(OC)cc2[n+]1CCCS(=O)(=O)[O-])CC | -48% | 4% | -1 | -73*
O=C(Nc1ccccc1C(=O)O)c1ccc(NC(=O)C2CC2)cc1 | -43% | 7.9µM* | 15 | 54
CCc1cccc(NC(=O)CCn2c(=O)c3cccn3c3cccnc32)c1 | 11% | . | 5 | .
CN1CCN(c2ccc([N+](=O)[O-])c(-n3nc(-c4ccccc4)c4ccccc4c3=O)c2)CC1 | -7% | -8% | 2 | -53*
O=C(NCc1cccs1)c1nn(-c2ccccc2F)nc1CO | -7% | . | -13 | .
COCCCNCCOc1ccc(C)cc1[N+](=O)[O-] | -7% | -2% | -18 | -84*
CCn1cc([N+](=O)[O-])c(C(=O)N2N=C(c3ccc(Cl)c(Cl)c3)CC2c2ccccc2O)n1 (configuration not stated) | -15% | -1% | 15 | 17
Clc1cccc2c1Sc1ccccc1CC2N1CCNCC1 (configuration not stated) | -20% | 5% | -36 | -55*
O=C1/C(=C/c2cccc(O)c2)SC(=S)N1CC1CCCO1 (configuration not stated) | -42% | 0% | -1 | 0
CC(=O)c1ccc(NC(=O)Cn2ncc3c(C)n(Cc4ccc(F)cc4)c(C)c3c2=O)cc1 | 15% | . | 5 | .
CSCCC(c1nnnn1C1CCCC1)N1CCN(C/C=C/c2ccccc2)CC1 (configuration not stated) | . | . | -18 | -78*
Cc1ccc(-c2nc(S(=O)(=O)c3ccc(Cl)cc3)c(N3CCCCC3)o2)cc1 | 16% | . | -18 | .
CCCN(CCC)C(=O)CSc1nc2n[nH]c(C)c2c(=N)n1-c1ccc(OCC)cc1 | -40% | -13% | 2 | -50*
COC(=O)c1sccc1NC(=O)NC1CCCCC1 | 13% | -26% | 7 | -51*
CCN1CCOC(=O)C1CC(=O)Nc1cc(Cl)ccc1OC (configuration not stated) | -9% | . | -14 | .
CCC(Sc1nc2ccncc2[nH]1)C(=O)Nc1cc(Cl)ccc1C (configuration not stated) | 1% | 10% | 35*! | 152
